Results reported in PubChem BioAssay (NCATS).
Results filed as inconclusive are left out. Activity calls are given as the source filed them. Calls follow the shape of the dose curve; as a rule, active = well fitted inhibition curve with a large enough effect; inconclusive = small, poorly fitted or top-dose-only effect; inactive = flat fitted curve, though single readings scatter.

Biological target: Calcium and integrin-binding protein 1 (Homo sapiens) (UniProt Q99828)
Test: Primary qHTS for Identification of Calcium Integrin Binding Protein 1 (CIB1) Competitor (AID 1508620); also: top concentration of the series differs between compounds
Details: CIB1-GST / FITC-alphaIIb peptide fluorescence polarization; series mostly up to 57.7 µM; activity change, negative = inhibition: at the top concentration
In short: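 Fluorescence polarization competition: GST-tagged CIB1 (1 uM final) preincubated with compound 15 min at room temperature, then FITC-labelled alphaIIb peptide (100 nM final) added. After 15 min at room temperature, polarization read at Ex 480/Em 540.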
% is scaled to controls: 0 for no effect and ±100 for the full control effect.

Calcium and integrin-binding protein 1 (Homo sapiens), sequence (Q99828 whole entry, looked up): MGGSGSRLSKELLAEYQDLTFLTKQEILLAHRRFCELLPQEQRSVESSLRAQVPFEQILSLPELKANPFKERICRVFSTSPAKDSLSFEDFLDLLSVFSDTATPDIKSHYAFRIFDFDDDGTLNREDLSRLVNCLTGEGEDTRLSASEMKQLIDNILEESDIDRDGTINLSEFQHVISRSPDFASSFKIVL

Structure (SMILES) | activity change, negative = inhibition
O=C(O[C@H]1[C@@H]2C[C@@H]3OC[C@@](O)([C@H]2[C@H](O[C@@H]2O[C@H](CO)[C@@H](O)[C@H](O)[C@H]2O)O3)[C@@H]1O)c1ccccc1 | -2.11% (inactive)
COc1ccc(C(O[C@@H]2O[C@H](CO)[C@@H](O)[C@H](O)[C@H]2O)C(CO)Oc2ccc(/C=C/CO)cc2OC)cc1O (some centres not stated) | 4.32% (inactive)
COc1cc(/C=C/C(=O)OC2CC(C)=C(C(=O)O)/C2=C/CO[C@@H]2O[C@H](CO)[C@@H](O)[C@H](O)[C@H]2O)ccc1O (some centres not stated) | -9.53% (inactive)
CC1(CO)CC2C(O)C(=O)C3(CO)CC3(C)C2C1 (configuration not stated) | 2.61% [at 114 µM] (inactive)
CCC/C=C/C(=O)O[C@H]1CC(C)(C)CC2[C@]13[C@H](O)O[C@@]21CCC2[C@@]4(C)CC[C@H](O[C@@H]5O[C@H](C(=O)O)[C@@H](O)[C@H](O[C@@H]6O[C@H](CO)[C@H](O)[C@H](O)[C@H]6O[C@@H]6O[C@@H](C)[C@H](O)[C@@H](O)[C@H]6O[C@@H]6OC[C@](O)(CO)[C@H]6O)[C@H]5O[C@@H]5O[C@H](CO)[C@H](O)[C@H](O)[C@H]5O)C(C)(C)C4CC[C@@]2(C)[C@]1(C)C[C@H]3OC(C)=O (some centres not stated) | -7.58% [at 12.4 µM] (inactive)
C=C1CC[C@@H]2[C@](C)(CO[C@@H]3O[C@H](CO)[C@@H](O)[C@H](O)[C@H]3O)CCC[C@@]2(C)[C@@H]1CCC1=CCOC1=O | 4.06% (inactive)
COC1=CC(=O)C[C@@H](C)[C@]12Oc1cc(OC)cc(OC)c1C2=O | 2.85% (inactive)
CC1(C)CCC2(C(=O)OC3OC(COC4OC(CO)C(O)C(O)C4O)C(O)C(O)C3O)CCC3(C)C(=CCC4C5(C)CCC(O)C(C)(C(=O)O)C5CCC43C)C2C1O (configuration not stated) | 0.991% [at 30.2 µM] (inactive)
CCC[C@@H]1C[C@@H](C(=O)N[C@@H]([C@H]2O[C@H](SC)[C@H](OP(=O)(O)O)[C@@H](O)[C@H]2O)[C@H](C)Cl)N(C)C1 | 3.67% (inactive)
C=CCc1ccc(O[C@@H]2O[C@H](CO)[C@@H](O)[C@H](O)[C@H]2O)c(OC)c1 | 0.572% (inactive)
CC1CCC2(C(=O)OC3OC(COC4OC(CO)C(O)C(O)C4O)C(O)C(O)C3O)CCC3(C)C(=CCC4C5(C)CCC(O)C(C)(C(=O)O)C5CCC43C)C2C1(C)O (configuration not stated) | 2.95% [at 30.2 µM] (inactive)
C[C@H]1CC[C@@]2(OC1)O[C@H]1CC3C4CC=C5C[C@H](O)C[C@@H](O[C@@H]6O[C@@H](C)[C@H](O)[C@@H](O)[C@H]6O[C@@H]6O[C@@H](C)[C@H](O)[C@@H](O)[C@H]6O)[C@]5(C)C4CC[C@]3(C)[C@H]1[C@@H]2C (some centres not stated) | 0.158% [at 30.2 µM] (inactive)
C=C[C@H]1[C@H](O[C@@H]2O[C@H](CO[C@@H]3OC[C@](O)(CO)[C@H]3O)[C@@H](O)[C@H](O)[C@H]2O)OC=C2C(=O)OCC[C@H]21 | 0.387% (inactive)
CC(=O)O[C@@H]1C[C@]2(C)[C@@]3(CCC4[C@@]5(C)CC[C@H](O[C@@H]6O[C@H](C(=O)O)[C@@H](O)[C@H](O[C@@H]7O[C@H](CO)[C@H](O)[C@H](O)[C@H]7O[C@@H]7O[C@@H](C)[C@H](O)[C@@H](O)[C@H]7O[C@@H]7OC[C@](O)(CO)[C@H]7O)[C@H]6O[C@@H]6O[C@H](CO)[C@H](O)[C@H](O)[C@H]6O)C(C)(C)C5CC[C@]42C)O[C@@H](O)[C@]12C3CC(C)(C)[C@@H](OC(=O)/C=C/c1ccc(O)c(O)c1)[C@@H]2OC(=O)/C=C/c1ccccc1 (some centres not stated) | 2.91% [at 12.4 µM] (inactive)
COc1cc(/C=C/CO)ccc1O[C@@H]1O[C@H](CO)[C@@H](O)[C@H](O)[C@H]1O | 2.31% (inactive)
OC[C@H]1O[C@@H](Oc2ccc3c(c2)OC[C@H]2c4cc5c(cc4O[C@@H]32)OCO5)[C@H](O)[C@@H](O)[C@@H]1O | -0.311% (inactive)
C=CC(C)(C)O[C@@H]1O[C@H](CO[C@@H]2OC[C@](O)(CO)[C@H]2O)[C@@H](O)[C@H](O)[C@H]1O | -3.13% (inactive)
